# In PubChem BioAssay (Tox21):
# Records with an inconclusive call do not appear. Values without a mark were called inactive. Calls of active or inactive are those of the source. Calls come from the whole dose curve; as a rule, active = well fitted cell-killing curve with a large enough effect in the repeat runs (not every such curve was filed as active); inconclusive = weak or mixed curves, or effect the other way; inactive = no such curve, though single readings can be large or run the other way.
# Experiment: qHTS assay to identify small molecule antagonists of the farnesoid-X-receptor (FXR) signaling pathway - cell viability counter screen (AID 743221); note: nearly all actives have a fitted effect of over 50% in size
# Conditions: FXR-bla HEK293T viability, CellTiter-Glo luminescence, 16 h; series mostly up to 62.6 µM; activity change, negative = cytotoxicity: at the top concentration
# Source text: National Center for Advancing Translational Sciences [NCATS]
# NIH Chemical Genomics Center [NCGC]
# U.S. Environmental Protection Agency [EPA]
# National Institutes of Environmental Health Sciences [NIEHS]
# National Toxicology Program [NTP]
# U.S. Food and Drug Administration [FDA]
# The farnesoid-X-receptor (FXR), a nuclear hormone receptor, is highly expressed in liver, intestine, kidney and adrenal cortex. Natural ligands of FXR are the bile acids (Cholic acid, Chenodeoxy cholic acid etc). FXR is an important regulator of diverse metabolic pathways, including the bile acid homeostasis, lipid and glucose metabolisms. FXR regulates the expression of target genes by binding either as a monomer or as a heterodimer with the retinoid X receptor (RXR). Numerous studies have reported that FXR exerts protective function during cholestasis, diabetes, liver regeneration, and cancer. To identify compounds that inhibit FXR signaling, GeneBLAzer FXR-UAS-bla HEK 293T cell line (Invitrogen, Carlsbad, CA) containing a beta-lactamase reporter gene under the control of a UAS response element was used to screen the Tox21 10K compound library. The cytotoxicity of the Tox21 compound library against the FXR-bla cell line was tested in parallel by measuring the cell viability using CellTiter-Glo assay in the same wells.
# Tox21 Assay Protocol Summary:
# FXR-bla cells were dispensed at 5000 cells/5uL/well in 1536-well black wall/clear bottom plates using a Multidrop Combi (Thermo Fisher Scientific, Waltham, MA) dispenser. After the assay plates were incubated at 37 C and 5% CO2 for 5 h, 23 nL of compounds dissolved in DMSO, positive controls or DMSO only was transferred to the assay plate by a Pintool station (Kalypsys, San Diego, CA), followed by addition of 1 uL Chenodeoxycholic acid (50 uM, final concentration in the wells). The assay plates were incubated at 37C for 16 h. After 1 uL of LiveBLAzerTM B/G FRET substrate was added using a Bioraptr Flying Reagent Dispenser (FRD) workstation (Beckman Coulter, Indianapolis, IN), the plates were incubated at room temperature for 2 h, and fluorescence intensity was measured by an Envision plate reader (PerkinElmer, Shelton, CT). For cell viability readout that measures cytotoxicity, 4uL/well of CellTiter-Glo reagent was added into the assay plates using a Bioraptr FRD. After 30 min incubation at room temperature, the luminescence intensity in the plates was measured using a ViewLux plate reader (PerkinElmer).
# % is set by controls: 0 for no effect and ±100 for the full control effect.
Compound,outcome,"activity change, negative = cytotoxicity"
CC1C=[C-]C=C1.[C-]#[O+].[C-]#[O+].[C-]#[O+].[Mn],inactive,
O=c1n(Cl)c(=O)n(Cl)c(=O)n1Cl,inactive,
CC(NC(C)(C)C)C(=O)c1cccc(Cl)c1 (stereo not given),inactive,
C1CC2OC2CC1C1CO1 (stereo not given),inactive,
[O-][Cl+2]([O-])O,inactive,
Clc1ccccc1Cl,inactive,
O=c1ccc(=O)[nH][nH]1,inactive,
O=Cc1cccc(Oc2ccccc2)c1,inactive,
COP(N)(=O)SC (stereo not given),inactive,
CCN(CC)c1ccccc1,inactive,
c1ccc(-c2ccccc2)cc1,inactive,
C=CCO,inactive,
CCCCOC(=O)c1ccccc1C(=O)OCCCC,inactive,
c1ccc2c(c1)Oc1ccccc1O2,inactive,
CCC12COCN1COC2,inactive,
Nc1ccc(Br)cc1,inactive,
Nc1c(Cl)c(Cl)nc(C(=O)O)c1Cl,inactive,
Cc1cc(Cl)ccc1O,inactive,
CCCCCOC(=O)c1ccccc1C(=O)OCCCCC,inactive,
NCC(O)c1ccc(O)cc1 (stereo not given),inactive,

Compound,outcome,"activity change, negative = cytotoxicity"
[N-]=[N+]=[N-],inactive,
O=C(O)c1ccccn1,inactive,
CC(Br)C(=O)O (stereo not given),,5.93% [at 81.1 µM]
BrCCBr,inactive,
CC(C)(Cl)Cl,inactive,
c1cc2c3c(cccc3c1)CC2,inactive,
CCCN(CCC)c1c([N+](=O)[O-])cc(C(F)(F)F)cc1[N+](=O)[O-],inactive,
CCN(CC)CCO,inactive,
C#CC(C)(C)NC(=O)c1cc(Cl)cc(Cl)c1,inactive,
Cc1cc(-c2cc(C)c(N)c(C)c2)cc(C)c1N,,-16.1%
c1ccc(OP(Oc2ccccc2)Oc2ccccc2)cc1,inactive,
CCCCCCCCCl,inactive,
CC(C)C#N,inactive,
Cc1cccc([N+](=O)[O-])c1,inactive,
CCC[N+](=O)[O-],inactive,
Cc1ccc(N)cc1N,inactive,
O=C1CCCN1,inactive,
CN(C)N=O,inactive,
O=c1[nH]c2ccccc2c(=O)o1,inactive,
ClCCBr,inactive,
